# Of roughly 6,500 targets only a part is listed; those with a hit were picked by preference. About 2% of all pairs of compound and target were hits.
# Compound: COC(=O)C#Cc1ccccc1 [methyl 3-phenylpropiolate]
# Assay: log2 ratio of iodoacetamide-alkyne labeling of the cysteine site, DMSO over compound (competition); higher = stronger covalent engagement of the cysteine by the compound, active = 1 or more
# Conditions: 500 µM; treatment time 1 h; system: HEK293T cell lysate
# Method in brief: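 Reporter intensities give each cysteine's log2 competition ratio as the mean of control channels over the mean of compound channels. The samples were HEK293T lysate (2 mg/mL) given vehicle or electrophile (500 µM, 1 h, ambient temperature), then iodoacetamide alkyne (1 h), followed by click coupling to sCIP-TMT reagents, pooling, trypsin digestion overnight at 37 °C, streptavidin enrichment, acid elution, Orbitrap Eclipse LC-MS/MS with FAIMS and FragPipe quantification. Duplicate channels and three replicates were run, and cysteines quantified in only one replicate were discarded.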
# Sequence of UniProt Q9Y223 (Q9Y223 whole entry): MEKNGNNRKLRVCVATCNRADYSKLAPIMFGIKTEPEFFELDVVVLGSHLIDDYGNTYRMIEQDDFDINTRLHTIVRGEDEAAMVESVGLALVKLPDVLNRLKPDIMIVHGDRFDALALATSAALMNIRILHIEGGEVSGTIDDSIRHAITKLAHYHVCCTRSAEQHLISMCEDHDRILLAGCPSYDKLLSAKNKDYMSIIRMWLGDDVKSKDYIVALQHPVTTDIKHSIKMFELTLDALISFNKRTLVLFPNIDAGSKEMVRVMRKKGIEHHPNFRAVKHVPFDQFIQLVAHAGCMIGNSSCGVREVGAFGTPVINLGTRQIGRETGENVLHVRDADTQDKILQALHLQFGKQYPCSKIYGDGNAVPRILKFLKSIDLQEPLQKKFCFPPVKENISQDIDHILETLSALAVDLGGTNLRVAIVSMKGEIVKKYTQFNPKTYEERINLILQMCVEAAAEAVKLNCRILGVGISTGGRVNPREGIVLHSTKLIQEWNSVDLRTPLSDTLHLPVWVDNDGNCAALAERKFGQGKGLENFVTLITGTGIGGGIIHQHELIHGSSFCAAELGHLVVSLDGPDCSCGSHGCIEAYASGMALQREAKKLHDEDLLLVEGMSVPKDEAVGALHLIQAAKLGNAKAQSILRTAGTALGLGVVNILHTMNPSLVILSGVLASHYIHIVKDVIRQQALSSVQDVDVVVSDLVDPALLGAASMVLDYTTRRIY
# Sequence of UniProt Q9Y4P8 (Q9Y4P8 whole entry): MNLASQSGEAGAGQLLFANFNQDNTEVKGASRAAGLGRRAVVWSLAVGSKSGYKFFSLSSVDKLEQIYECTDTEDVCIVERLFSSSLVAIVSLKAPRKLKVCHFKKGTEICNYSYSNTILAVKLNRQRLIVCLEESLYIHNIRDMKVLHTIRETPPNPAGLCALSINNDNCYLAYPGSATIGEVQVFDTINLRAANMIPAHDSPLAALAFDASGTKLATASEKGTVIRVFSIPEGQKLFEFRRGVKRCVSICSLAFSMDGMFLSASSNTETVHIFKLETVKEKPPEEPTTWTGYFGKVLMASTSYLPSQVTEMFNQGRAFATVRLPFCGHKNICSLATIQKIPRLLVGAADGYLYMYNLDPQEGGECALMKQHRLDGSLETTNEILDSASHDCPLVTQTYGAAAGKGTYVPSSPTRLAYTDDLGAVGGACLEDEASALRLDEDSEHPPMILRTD
# Sequence of UniProt Q9Y2R4 (Q9Y2R4 whole entry): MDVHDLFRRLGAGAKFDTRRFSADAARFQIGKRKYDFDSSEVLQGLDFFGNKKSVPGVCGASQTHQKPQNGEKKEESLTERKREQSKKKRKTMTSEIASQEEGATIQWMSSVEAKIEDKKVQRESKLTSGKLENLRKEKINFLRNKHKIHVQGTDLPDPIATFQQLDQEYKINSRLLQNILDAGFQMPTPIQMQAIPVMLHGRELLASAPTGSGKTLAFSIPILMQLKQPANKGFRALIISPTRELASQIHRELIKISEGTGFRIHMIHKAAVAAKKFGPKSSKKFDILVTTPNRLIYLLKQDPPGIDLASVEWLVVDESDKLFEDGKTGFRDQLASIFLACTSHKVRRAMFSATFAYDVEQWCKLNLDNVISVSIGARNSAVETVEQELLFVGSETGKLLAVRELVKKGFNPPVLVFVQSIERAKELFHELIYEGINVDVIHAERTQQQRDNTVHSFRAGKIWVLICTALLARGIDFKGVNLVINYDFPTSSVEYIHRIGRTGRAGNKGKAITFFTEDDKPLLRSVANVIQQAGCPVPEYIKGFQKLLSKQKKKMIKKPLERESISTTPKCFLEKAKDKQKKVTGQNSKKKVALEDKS
# Sequence of UniProt Q9NVV4 (Q9NVV4 whole entry, looked up): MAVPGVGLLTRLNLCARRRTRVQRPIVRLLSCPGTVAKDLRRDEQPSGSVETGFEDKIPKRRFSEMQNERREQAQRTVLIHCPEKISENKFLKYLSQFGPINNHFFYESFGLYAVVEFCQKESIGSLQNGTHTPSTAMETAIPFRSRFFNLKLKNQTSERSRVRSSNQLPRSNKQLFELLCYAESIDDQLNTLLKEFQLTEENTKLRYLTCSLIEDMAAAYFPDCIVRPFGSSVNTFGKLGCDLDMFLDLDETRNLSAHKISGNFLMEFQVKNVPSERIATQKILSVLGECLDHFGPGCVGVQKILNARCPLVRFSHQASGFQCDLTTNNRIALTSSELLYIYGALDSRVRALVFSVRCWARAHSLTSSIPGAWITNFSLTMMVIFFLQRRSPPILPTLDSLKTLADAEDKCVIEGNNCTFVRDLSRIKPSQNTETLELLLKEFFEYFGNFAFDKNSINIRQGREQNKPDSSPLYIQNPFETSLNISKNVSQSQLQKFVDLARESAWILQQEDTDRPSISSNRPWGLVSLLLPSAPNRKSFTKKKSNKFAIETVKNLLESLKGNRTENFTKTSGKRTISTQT
# Sequence of UniProt Q9NTI5 (Q9NTI5 whole entry): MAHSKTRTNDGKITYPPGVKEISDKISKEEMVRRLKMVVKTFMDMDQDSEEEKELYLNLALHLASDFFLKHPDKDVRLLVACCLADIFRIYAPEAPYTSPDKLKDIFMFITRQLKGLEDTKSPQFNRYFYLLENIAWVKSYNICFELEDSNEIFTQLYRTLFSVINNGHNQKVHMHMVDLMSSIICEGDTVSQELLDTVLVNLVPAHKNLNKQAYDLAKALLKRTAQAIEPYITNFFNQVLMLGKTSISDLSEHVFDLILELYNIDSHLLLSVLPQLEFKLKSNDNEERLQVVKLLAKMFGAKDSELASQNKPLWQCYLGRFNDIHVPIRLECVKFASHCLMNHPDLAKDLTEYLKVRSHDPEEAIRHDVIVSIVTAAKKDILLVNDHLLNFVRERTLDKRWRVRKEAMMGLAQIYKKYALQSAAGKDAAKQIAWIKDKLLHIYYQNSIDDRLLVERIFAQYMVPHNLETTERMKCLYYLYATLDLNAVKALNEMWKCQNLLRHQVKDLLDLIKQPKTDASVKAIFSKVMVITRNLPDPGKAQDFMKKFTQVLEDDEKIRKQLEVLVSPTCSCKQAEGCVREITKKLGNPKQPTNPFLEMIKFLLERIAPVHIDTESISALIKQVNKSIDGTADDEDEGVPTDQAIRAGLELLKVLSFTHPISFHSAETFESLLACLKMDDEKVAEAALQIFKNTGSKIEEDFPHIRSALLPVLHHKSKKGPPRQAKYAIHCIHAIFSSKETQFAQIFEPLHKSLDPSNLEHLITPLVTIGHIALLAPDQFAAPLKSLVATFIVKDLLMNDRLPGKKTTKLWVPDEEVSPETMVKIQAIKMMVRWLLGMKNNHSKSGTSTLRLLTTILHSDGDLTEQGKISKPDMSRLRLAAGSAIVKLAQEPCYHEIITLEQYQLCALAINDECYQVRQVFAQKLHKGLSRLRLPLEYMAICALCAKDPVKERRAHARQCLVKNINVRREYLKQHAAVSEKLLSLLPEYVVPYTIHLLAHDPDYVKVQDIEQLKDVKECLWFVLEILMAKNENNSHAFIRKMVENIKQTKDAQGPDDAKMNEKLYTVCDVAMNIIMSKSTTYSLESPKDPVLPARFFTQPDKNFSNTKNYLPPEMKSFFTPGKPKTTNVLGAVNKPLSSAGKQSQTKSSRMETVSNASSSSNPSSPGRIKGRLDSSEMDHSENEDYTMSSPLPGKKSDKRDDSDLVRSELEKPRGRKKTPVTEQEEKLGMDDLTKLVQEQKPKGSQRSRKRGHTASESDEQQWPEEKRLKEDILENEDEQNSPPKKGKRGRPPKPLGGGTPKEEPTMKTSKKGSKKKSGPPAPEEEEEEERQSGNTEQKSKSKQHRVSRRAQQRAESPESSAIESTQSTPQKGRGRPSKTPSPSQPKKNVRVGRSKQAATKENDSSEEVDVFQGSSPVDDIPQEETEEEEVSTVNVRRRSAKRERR
# Sequence of UniProt Q9NVC6 (Q9NVC6 whole entry, looked up): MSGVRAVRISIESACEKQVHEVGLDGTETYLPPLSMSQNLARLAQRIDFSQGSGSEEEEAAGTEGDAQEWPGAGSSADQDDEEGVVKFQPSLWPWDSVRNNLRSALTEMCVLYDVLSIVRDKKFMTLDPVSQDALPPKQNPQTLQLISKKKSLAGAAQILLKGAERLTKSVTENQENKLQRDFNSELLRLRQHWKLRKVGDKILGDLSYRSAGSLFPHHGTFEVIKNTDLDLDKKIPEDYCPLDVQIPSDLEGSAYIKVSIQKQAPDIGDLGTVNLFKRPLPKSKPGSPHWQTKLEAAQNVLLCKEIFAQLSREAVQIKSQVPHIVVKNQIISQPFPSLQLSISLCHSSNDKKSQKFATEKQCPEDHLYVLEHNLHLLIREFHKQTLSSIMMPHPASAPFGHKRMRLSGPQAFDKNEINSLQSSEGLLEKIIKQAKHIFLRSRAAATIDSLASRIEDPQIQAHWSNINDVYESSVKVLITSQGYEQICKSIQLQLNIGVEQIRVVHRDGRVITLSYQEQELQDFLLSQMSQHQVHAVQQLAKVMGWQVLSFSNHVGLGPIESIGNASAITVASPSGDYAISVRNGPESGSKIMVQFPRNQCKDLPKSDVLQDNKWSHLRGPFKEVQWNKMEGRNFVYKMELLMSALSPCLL
# Sequence of UniProt Q9Y230 (Q9Y230 whole entry): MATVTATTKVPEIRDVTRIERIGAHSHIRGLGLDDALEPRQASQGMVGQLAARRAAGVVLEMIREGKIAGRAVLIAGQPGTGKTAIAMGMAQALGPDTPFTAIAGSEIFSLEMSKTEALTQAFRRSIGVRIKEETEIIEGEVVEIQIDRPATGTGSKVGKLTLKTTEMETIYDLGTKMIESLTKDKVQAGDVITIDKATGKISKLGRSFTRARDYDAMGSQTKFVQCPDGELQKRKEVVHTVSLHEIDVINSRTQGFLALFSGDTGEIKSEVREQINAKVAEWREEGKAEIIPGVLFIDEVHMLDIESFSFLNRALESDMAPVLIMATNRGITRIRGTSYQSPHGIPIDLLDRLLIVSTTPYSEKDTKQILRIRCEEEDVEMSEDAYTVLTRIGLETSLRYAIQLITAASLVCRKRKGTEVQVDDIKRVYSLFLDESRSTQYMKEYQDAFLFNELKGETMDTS
row,Target,log2 ratio of iodoacetamide-alkyne labeling
1,UniProt Q9NWR8_C324,1.65 (active)
2,MTPAP C242 (UniProt Q9NVV4),0.146 (inactive)
3,HNRNPUL1 C291 (UniProt Q9BUJ2),0.483 (inactive)
4,GNE C357 (UniProt Q9Y223),0.234 (inactive)
5,WIPI2 C393 (UniProt Q9Y4P8),1.22 (active)
6,UniProt Q9NRP4_C80,0.483 (inactive)
7,UniProt Q9NVH0_C284,0.123 (inactive)
8,DDX52 C536 (UniProt Q9Y2R4),0.566 (inactive)
9,MACF1 C5049 (UniProt Q9UPN3),0.311 (inactive)
10,IKBKG C347 (UniProt Q9Y6K9),0.397 (inactive)
11,UniProt Q9Y3U8_C48,0.297 (inactive)
12,MED17 C110 (UniProt Q9NVC6),0.34 (inactive)
13,TANC1 C1594 (UniProt Q9C0D5),1.06 (active)
14,RUVBL2 C227 (UniProt Q9Y230),0.198 (inactive)
15,UniProt Q9NWY4_C17,0.873 (inactive)
16,BAZ1B C953 (UniProt Q9UIG0),1.28 (active)
17,PDS5B C1069 (UniProt Q9NTI5),0.199 (inactive)

# Source: the supplement of paper PMC11006884
